Test results as given in article PMC5540273 (PLoS ONE, 2017).

Columns and labels:
Settings in all cases: concentration: 1 μM, replicates: in singlicate; n = 1
[1] = test system: TSSK1B
[2] = test system: TSSK3
[3] = test system: TTK
[4] = test system: TXK
[5] = test system: TYK2(JH1domain-catalytic)
[6] = test system: TYK2(JH2domain-pseudokinase)
[7] = test system: TYRO3
[8] = test system: ULK1
[9] = test system: ULK2
[10] = test system: ULK3
[11] = test system: T1, VEGFR2
T1 construct: gene KDR

[12] = test system: T2, VPS34
T2 construct: gene PIK3C3

[13] = test system: VRK2
[14] = test system: WEE1
[15] = test system: WEE2
[16] = test system: WNK1
[17] = test system: WNK2
[18] = test system: WNK3
[19] = test system: WNK4
[20] = test system: T3, YANK1
T3 construct: gene STK32A
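Note: KINOMEscan kinase panel screen.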

Row | SMILES | %Inh [1] [%] | %Inh [2] [%] | %Inh [3] [%] | %Inh [4] [%] | %Inh [5] [%] | %Inh [6] [%] | %Inh [7] [%] | %Inh [8] [%] | %Inh [9] [%] | %Inh [10] [%] | %Inh [11] [%] | %Inh [12] [%] | %Inh [13] [%] | %Inh [14] [%] | %Inh [15] [%] | %Inh [16] [%] | %Inh [17] [%] | %Inh [18] [%] | %Inh [19] [%] | %Inh [20] [%]
1 | Cc1ccc(NC(=O)Nc2ccc(Cl)cc2)cc1-c1ccc(C(=O)Nc2ccncc2)cc1 [GSK1398472] | 0 | 11 | 0 | 47 | 62 | 13 | 4 | 8 | 0 | 0 | 9 | 0 | 0 | 16 | 5 | 7 | 0 | 13 | 23 | 1
2 | CSc1ccc(-c2nc3n(c2-c2ccncc2)CCC3)cc1 [SKF-105561] | 0 | 0 | 14 | 11 | 0 | 0 | 0 | 18 | 0 | 33 | 11 | 19 | 3 | 0 | 7 | 24 | 21 | 30 | 3 | 0
3 | COC(=O)C(NC(=O)NC1CCN(c2ccnc(Nc3ccc(F)cc3)n2)C1)c1ccccc1 (stereo not drawn) [GSK1379712] | 14 | 23 | 3 | 0 | 13 | 22 | 0 | 0 | 3 | 4 | 14 | 0 | 24 | 9 | 0 | 22 | 28 | 36 | 25 | 0
4 | CC(C)c1cc(-c2ccc3c(N)n[nH]c3c2)nc(N)n1 [GSK2250882] | 6 | 20 | 10 | 0 | 20 | 2 | 0 | 6 | 0 | 9 | 0 | 9 | 4 | 11 | 6 | 0 | 0 | 3 | 0 | 20
5 | CCc1ccc(-c2ccc3c(c2)-c2n[nH]cc2S(=O)(=O)N3C)cc1 | 0 | 0 | 0 | 14 | 0 | 5 | 0 | 0 | 0 | 0 | 0 | 4 | 0 | 14 | 0 | 23 | 2 | 3 | 0 | 0
6 | Cl.Cl.Cl.N#Cc1ccc(CCNc2nccc(-c3cccc(CN4CCNCC4)c3)n2)cc1 [GSK2137462] | 0 | 5 | 14 | 2 | 0 | 0 | 23 | 11 | 12 | 2 | 0 | 7 | 0 | 90.8 | 0 | 0 | 0 | 0 | 95.5 | 12
7 | O=C(Nc1n[nH]c2cc(-c3ccsc3)ccc12)C1CC1 [SB-732932] | 13 | 27 | 35 | 5 | 9 | 0 | 14 | 21 | 6 | 32 | 13 | 27 | 0 | 0 | 13 | 18 | 34 | 18 | 9 | 0
8 | COc1ccc(CSc2nnc(-c3ccc4ncsc4c3)o2)cc1C(F)(F)F | 0 | 0 | 13 | 0 | 0 | 0 | 0 | 0 | 0 | 0 | 0 | 0 | 0 | 0 | 0 | 0 | 8 | 0 | 0 | 0
9 | COc1cccc(C2=C(Nc3cc(Cl)c(O)c(Cl)c3)C(=O)NC2=O)c1 [SB-390767] | 0 | 16 | 7 | 15 | 28 | 39 | 29 | 32 | 0 | 13 | 0 | 0 | 20 | 0 | 0 | 20 | 0 | 16 | 17 | 0
10 | COC(=O)C(Cc1ccccc1)NC(=O)NC1CCN(c2ccnc(Nc3ccc(F)cc3)n2)C1 (stereo not drawn) [GSK1379714] | 0 | 21 | 0 | 0 | 33 | 19 | 0 | 0 | 0 | 0 | 7 | 3 | 38 | 0 | 13 | 3 | 46 | 38 | 45 | 0
11 | CC[C@@H]1CO[C@H](C(=O)Nc2ccccc2)CN1c1cc(-c2ccc3c(N)n[nH]c3c2)nc(NC)n1 [GSK2376236] | 0 | 13 | 0 | 0 | 0 | 0 | 0 | 13 | 10 | 4 | 8 | 12 | 0 | 2 | 0 | 4 | 10 | 5 | 0 | 41
12 | CS(=O)(=O)CCNCc1nc(-c2ccc3ncnc(Nc4ccc(OCc5ccccc5)c(Cl)c4)c3c2)cs1.Cl [GW582764] | 19 | 8 | 0 | 6 | 30 | 35 | 0 | 5 | 0 | 3 | 0 | 0 | 50 | 0 | 16 | 6 | 13 | 45 | 60 | 0
13 | O=C1NC(=O)C(c2ccc(Cl)cc2)=C1Nc1cccc(Cl)c1 [SB-317651] | 0 | 18 | 0 | 12 | 0 | 0 | 0 | 11 | 25 | 1 | 0 | 90.2 | 90.5 | 0 | 29 | 0 | 27 | 0 | 0 | 0
14 | Cc1ccc(-c2nc(Nc3ccncc3)c3ccccc3n2)s1 [GSK189015] | 15 | 17 | 40 | 53 | 24 | 76 | 12 | 12 | 5 | 7 | 0 | 0 | 0 | 8 | 4 | 0 | 3 | 0 | 0 | 15
15 | CNCc1ccc2nc(NC(=O)c3ccc(C(C)(C)C)cc3)cn2c1 | 0 | 0 | 0 | 8 | 0 | 24 | 0 | 20 | 15 | 58 | 6 | 2 | 74 | 0 | 0 | 0 | 0 | 30 | 13 | 2
16 | Cc1ccc(NC(=O)Nc2ccccc2)cc1-c1ccc(C(=O)Nc2ccncc2)cc1 [GSK1398471] | 0 | 0 | 2 | 0 | 0 | 0 | 15 | 12 | 0 | 7 | 0 | 0 | 0 | 26 | 0 | 0 | 36 | 0 | 0 | 9
17 | Cc1c(Cn2c(C)c(C)n3c(=O)cc(N4CCOCC4)nc23)cccc1C(F)(F)F [GSK2328680] | 11 | 7 | 0 | 20 | 5 | 4 | 0 | 9 | 0 | 14 | 0 | 20 | 0 | 9 | 14 | 0 | 0 | 0 | 0 | 6
18 | Cc1ccccc1Cn1ccn2c(=O)cc(N3CCOCC3)nc12 [GSK2269905] | 10 | 0 | 5 | 7 | 0 | 0 | 0 | 16 | 0 | 9 | 0 | 88 | 0 | 0 | 0 | 10 | 0 | 8 | 0 | 8
19 | O=c1cc(N2CCOCC2)nc2n(Cc3ccccc3F)ccn12 [GSK2297428] | 0 | 13 | 0 | 0 | 0 | 0 | 0 | 0 | 0 | 0 | 0 | 94 | 0 | 0 | 0 | 0 | 0 | 19 | 0 | 0
20 | COC(=O)c1cccc(NC(=O)NC2CCN(c3ccnc(Nc4ccc(OC)cc4)n3)C2)c1 (stereo not drawn) [GSK1379746] | 13 | 7 | 0 | 8 | 33 | 51 | 0 | 0 | 3 | 9 | 0 | 0 | 0 | 7 | 0 | 11 | 4 | 51 | 46 | 0
21 | Cc1ccccc1-c1cc(-c2c[nH]nc2-c2ccccn2)ccn1 [GW680061] | 1 | 15 | 6 | 0 | 0 | 18 | 35 | 0 | 0 | 13 | 0 | 0 | 0 | 8 | 0 | 14 | 14 | 24 | 31 | 0
